Here are results for 96 compounds from PubChem BioAssay AID1578 (Sanford-Burnham Center for Chemical Genomics, 2009).

Structures are written as SMILES. Among all 290,000 compounds or so, about 3,000 (1%) were called active. This is one part of a sample in which actives are shown more often than they occur. A number with no mark means an inactive call. Rule as the data show it: active = inhibition mostly above about 36% (no sharp cut-off); inactive = mostly below about 34%.

The assay is described as follows: inhibition of NOD1-driven NF-kB reporter – cell-based, luminescence, uHTS, primary screen (AID 1578).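 Also: HEK-293T reporter cells stimulated with the NOD1 agonist gamma-tri-DAP.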 The conditions noted are these: NOD1-driven NF-kB luciferase reporter cells, at 4 µM, hits give high values.
Usually inhibition stands for the drop in the measured response relative to a control, in per cent. As for `COc1ccc(-c2onc3ccc(Cl)cc23)cc1`, the inhibition was -9.1%.
For `CC(C)C(=O)NC(=S)N1CCc2ccccc21` the value was -40.2%; for `O=C(Nc1cccc(S(=O)(=O)NC2=NCCC2)c1)C1CCC1`, -32.4%; for `COc1ccc(S(=O)Cc2ccc(C(=O)NCc3cccc(OC)c3)o2)cc1` (stereo unspecified), -16.8%.
With `COc1ccc(CNC(=O)c2csc(Cc3ccc(Cl)cc3)n2)cc1`, the inhibition was 25.6%.
For `Cc1cc(C(=O)CSc2nnc(NCc3ccccc3)s2)c(C)n1C` the value was -18.8%.
For `CCOC(=O)c1cnc2ccc(OCC)cc2c1NCCN1CCOCC1` the value was -21.5%; for `Nn1c(Cc2ccccc2)n[nH]c1=S`, -24.7%; for `Cc1ccc(Nc2nc(-c3cccs3)cs2)nc1`, 46% (active).
As for `COc1ccc(OCc2ccc(C(=O)O)cc2)cc1`, the figure is -70.3%.
As to `COCCCNc1ncnc2c1[nH]c1ccccc12`, the inhibition was -16.9%.
As for `CC(=O)N1N=C(c2ccco2)CC1c1cccs1` (stereo unspecified), the figure is -6.4%.
For the compound `Cc1nc2ccc(F)cc2cc1C(=O)Nc1ccc(Cl)c(Cl)c1`, the inhibition was -34%.
For `CCOC(=O)c1c(/N=C/c2ccccc2O)sc2c1CCC2` the value was 8.8%; for `O=C(NC1=C(NC2CCS(=O)(=O)C2)C(=O)c2ccccc2C1=O)c1ccccc1` (stereo unspecified), 104% (active); for `O=C(Nc1ccc(C(=O)O)cc1)Nc1cccc([N+](=O)[O-])c1`, -12.4%.
For `Cc1ccc2nc(Cl)c(/C=C/C(=O)c3ccco3)cc2c1` the value was -0.1%.
In the case of `CC(NC(=O)CCCc1c[nH]c2ccccc12)c1ccc(F)cc1` (stereo unspecified), the inhibition is 51.3% (active).
In the case of `CCCOc1ccc(N2C(=O)CC(N(CCc3ccc(OC)c(OC)c3)C(=S)Nc3ccccc3)C2=O)cc1` (stereo unspecified), the inhibition was -8.1%.
As for `Cc1cc(CNC(=O)c2cccc([N+](=O)[O-])c2)c2ccccc2n1`, the figure is 47.9% (active); as for `Cc1cc(C)n(CC(=O)NCc2cc(-c3nn(C)c(=O)c4ccccc34)ccc2C)n1`, -14%.
`Cc1ccc(S(=O)(=O)NC(=O)Nc2ccccc2)cc1`: the inhibition was -30.4%.
For `Cc1cc(C)n2nc(C(=O)Nc3c(C)nn(Cc4ccc(F)cc4)c3C)cc2n1` the value was -36.9%; for `COc1ccc(C)cc1N=Nc1ccc(O)c2ncccc12`, -31.6%.
For `COc1ccc2[nH]c(=O)c(CN(Cc3cccnc3)C(=S)NCC3CCCO3)cc2c1` (stereo unspecified) the value was -30.3%.
For `Cc1noc(C)c1C(=O)OCC(=O)c1c[nH]c2ccccc12` the value was -6.2%; for `CCOC(=O)CC(NC(=O)c1ccco1)c1ccccc1Cl` (stereo unspecified), -14.8%.
With `CCC(=O)Nc1nc2ccccc2n1CCN(CC)CC`, the inhibition was -9.6%.
On to `CC(=O)c1ccc(OCc2cc(C(=O)NC3CCCCC3)no2)cc1`, for which the inhibition was -46.8%.
As for `CC1CCN(c2ccc([N+](=O)[O-])cc2C(=O)O)CC1`, the figure is -6.6%; as for `CC(=O)N1CCOc2cc(S(=O)(=O)N3CCN(c4ccccc4)CC3)c(Cl)cc21`, -30.8%; as for `COc1ccc(Cn2cccc(NC(=O)Nc3ccc(F)cc3)c2=O)cc1`, 37.8%.
`Cc1cccc2nc(CSc3ncccc3C(=O)O)cn12`: the inhibition was -32.8%.
`O=C(CSCc1ccccc1)Nc1ccc(F)cc1F`: the inhibition is 7.2%.
For `Cc1ccc2[nH]c(C)c(/C=C/c3cc[n+](C)cc3)c2c1` the value was 5.6%; for `CCOC(=O)c1c(CN2CCOCC2)n(-c2ccccc2)c2cc(Br)c(OC)cc12`, 30.8%; for `O=C(CSc1cccc2cccnc12)N/N=C/c1cccnc1`, 80% (active).
For `Cc1ccc(-n2cc(-c3ccccc3)c3c(N4CCOCC4)ncnc32)cc1` the value was 20.2%.
For `CN(C)c1ccc(Nc2nc(N)c3ccccc3n2)cc1` the value was 73.8% (active).
For the compound `COc1ccc(C(=O)CC(=O)c2ccc(OC)cc2)cc1`, the inhibition is -23.3%.
In the case of `COC(=O)C1=C(C)Nc2c(c(=O)n(C)c(=O)n2C)C1c1ccncc1` (stereo unspecified), the inhibition was 68.6% (active).
For `Cc1ccc(C(=O)OCC(=O)c2c(N)n(C)c(=O)n(C)c2=O)cc1S(=O)(=O)N1CCCCC1` the value was -7.4%; for `CNc1ccc(/C=C2\COc3ccccc3C2=O)cc1[N+](=O)[O-]`, -7.1%.
On to `Clc1ccccc1OCc1nn2c(-c3ccncc3)nnc2s1`, for which the inhibition was -2.2%.
As to `CCc1ccc(C(=O)/C=C/Nc2ccc(S(=O)(=O)Nc3cnc4ccccc4n3)cc2)cc1`, the inhibition is 4%.
`Fc1ccccc1C1c2[nH]c3ccccc3c2CCN1CCCn1cccn1` (stereo unspecified): the inhibition is 43.5%.
As to `O=C(NC1CC2CCC(C1)N2Cc1ccco1)c1ccccc1` (stereo unspecified), the inhibition was -29.6%.
With `NC(=O)c1ccc(Oc2ccc(Cl)cc2)c([N+](=O)[O-])c1`, the inhibition was 2.7%.
Take `COc1ccccc1-[n+]1c(C)cc(/C=C2\Sc3ccccc3N2C)cc1C`: the inhibition is 28.9%.
For `Cc1cc(-c2ccc(C)c(S(=O)(=O)NCCCN3CCN(c4ccccc4)CC3)c2)on1` the value was 17.3%; for `Cn1c(=O)c2c(nc(SCC(=O)NCC3CCCO3)n2Cc2ccc(F)cc2)n(C)c1=O` (stereo unspecified), -8.2%; for `COc1ccc(CNCc2ccc(F)cc2)c(OC)c1`, -19.8%.
Regarding `CCOc1ccc2cc(/C=C/C(=O)c3ccco3)c(Cl)nc2c1`, the inhibition was 1.7%.
As for `COc1ccc2oc(C(=O)NC(C)(C)C)c(C)c2c1`, the figure is -42.6%.
Turning to `CC(=O)Nc1ccccc1NC(=O)c1ccccc1-c1ccccc1`, the inhibition was 73% (active).
As for `CCCN1CCN(C(=O)c2oc3c(Cl)cccc3c2C)CC1`, the figure is 11.7%.
For `COCc1cc(S(=O)c2ccc(Cl)cc2)nc(C)n1` (stereo unspecified), the inhibition is 84.6% (active).
As for `CC1(C)CC(=O)C(C(c2ccccc2F)C2C(=O)CC(C)(C)CC2=O)C(=O)C1`, the inhibition is 0.7%.
As for `COc1ccc(Cl)cc1NC(=O)CCc1nnc2ccc(N3CCC4(CC3)OCCO4)nn12`, the figure is 10.7%.
`c1ccc(-c2noc(-c3ccncc3)n2)nc1`: the inhibition is -30.8%.
Turning to `CC(C)=CC1C=C(C)C(C)C2C(=O)NNC(=O)C12` (stereo unspecified), the inhibition was 10.4%.
For `O=C(NCCCN1CCCC1)[C@H](CSCc1ccccc1)N1Cc2ccccc2C1=O`, the inhibition is -6.7%.
As for `CCCCC(CC)C(=O)Nc1cc(=O)[nH]c2nc3ccccc3n12` (stereo unspecified), the figure is -1.4%; as for `CCCC(=O)Nc1nc2c(s1)COc1ccccc1-2`, 48.7%; as for `Cc1ccc(Cn2c3ccccc3c3cn[nH]c(=O)c32)cc1`, 59.1% (active).
For `O=C(Nc1ccc(F)cc1F)c1ccc2ncsc2c1` the value was -38%; for `O=C(CCN1C(=O)/C(=C/c2ccc(F)cc2)SC1=S)Nc1cc([N+](=O)[O-])ccc1O`, -1.3%; for `Clc1ccc(-n2nnc(-c3cccnc3Cl)n2)cc1Cl`, -3%.
For `Cc1ccc(NC(=O)Cn2ncc3c([nH]c4ccccc43)c2=O)cc1Cl` the value was 1.5%; for `COC(=O)c1cccc(NC(=O)/C(=C\c2ccccc2)NC(=O)c2ccccc2Cl)c1`, -35.1%; for `CCc1nccn1Cc1cc(C=O)ccc1OC`, 15%.
As for `COc1cc(C=Nc2cccc(C)c2)c(O)c([N+](=O)[O-])c1`, the inhibition was -20.1%.
For `CC(C)CCNC(=O)c1ccc2c(SCC(=O)O)c3c(nc2c1)CCC3` the value was 0.8%.
For `Nc1nc(-c2ccccc2)c(C(=O)Nc2ccccc2)s1` the value was -28.9%; for `Cc1cccc(NC(=O)c2cccc(NC(=O)c3ccccc3)c2)n1`, -35.6%; for `NC(CCC(=O)O)C12CC3CC(CC(C3)C1)C2` (stereo unspecified), -26.1%.
As for `COc1ccc(C(=O)NCCN2CCOCC2)c(OC)c1OC`, the figure is 4.8%; as for `Nn1cc(-c2ccccc2)nc1SCC(=O)NCC1CCCO1` (stereo unspecified), -25.8%.
Take `COC(=O)c1ccsc1NC(=O)CCc1ccccc1`: the inhibition is -59.2%.
Regarding `COc1ccc(-c2cnnc(N/N=C/c3ccc(O)cc3)n2)cc1`, the inhibition was -15.9%.
`CN(C)c1nc2ncn(Cc3ccccc3)c2c(=O)[nH]1`: the inhibition was 5.2%.
For `Cc1cccc2c(N)c3c(nc12)CCCC3` (tested in a mixture with another compound) the value was 53.2% (active); for `C=C(C(=O)O)C1CCC2(C)CCCC(C)(O)C2C1` (stereo unspecified), -0.6%; for `CC(C)NC(=O)C(=O)NCCN1CCN(C(=O)c2ccc(C(C)(C)C)cc2)CC1`, -31.9%.
For `COC(=O)c1ccc(CSc2cc(C)c3cccc(C)c3n2)o1` the value was -10.2%.
Take `COc1ccc(Cc2n[nH]c(=S)n2Cc2ccccc2)cc1Cl`: the inhibition is 44.7% (active).
Turning to `Cc1ccc(-c2ccc(/C=C3\C(=O)ON=C3c3ccccc3)o2)c([N+](=O)[O-])c1`, the inhibition is 70.5% (active).
As for `COc1ccc(N=C2NN=C(c3ccc4c(c3)OCCO4)CS2)cc1`, the figure is -44.7%; as for `Cc1ccc(OCC(=O)Nc2ccc(NC(=O)c3ccccc3)cc2)cc1C`, -12.6%; as for `COc1cc(CNc2cccc3[nH]c(C(F)(F)F)nc23)cc(OC)c1`, 33% (active).
For the compound `O=C1CC(N(CCc2ccccc2)C(=S)Nc2ccccc2)C(=O)N1c1ccc(Br)cc1` (stereo unspecified), the inhibition was -50%.
For `Cc1cc(NC(=O)c2ccccc2)n(-c2nc3ccccc3[nH]2)n1`, the inhibition is -15%.
As for `COc1cc2c(cc1OC)C(c1ccccc1)N(C(=O)c1ccco1)CC2` (stereo unspecified), the figure is 3.6%.
`Cc1ccc(OCC(O)CNC2CCCC2)cc1C` (stereo unspecified): the inhibition is 62.6% (active).
As for `CC1CCN(CC(=O)n2c3c(c4ccccc42)CCCC3)CC1`, the figure is 7.8%.
For `O=c1c(=Nc2ccccc2O)c(=O)c2ccccc12` the value was -41.2%.
